Experimental data from PubChem BioAssay (EPA / NIEHS).
Several values for one entry are separate records, joined by “and”; a condition that tells them apart may be missing. Identical values can stand only once. Inconclusive results are not listed. The source holds several records for some structures; these can differ, active in one and inactive in another. Activity calls are given as the source filed them. Rule for the calls, unless noted: active = hit-call score of the fitted dose curve at least 0.9, where 1 is the maximum; inactive = score below 0.9.

What follows are compounds tested against Estrogen receptor (Homo sapiens) (UniProt P03372) (assay: ATG_ERa_TRANS: Attagene TRANS-FACTORIAL HepG2 Assay for human Estrogen Receptor alpha (ERa) (AID 2282970; active = hit-call score of the fitted dose curve at least 0.9, where 1 is the maximum)). Conditions: HepG2 Attagene TRANS ERa GAL4 reporter, mRNA.
Estrogen receptor (Homo sapiens), sequence (P03372 whole entry, looked up, the tested form may be a part): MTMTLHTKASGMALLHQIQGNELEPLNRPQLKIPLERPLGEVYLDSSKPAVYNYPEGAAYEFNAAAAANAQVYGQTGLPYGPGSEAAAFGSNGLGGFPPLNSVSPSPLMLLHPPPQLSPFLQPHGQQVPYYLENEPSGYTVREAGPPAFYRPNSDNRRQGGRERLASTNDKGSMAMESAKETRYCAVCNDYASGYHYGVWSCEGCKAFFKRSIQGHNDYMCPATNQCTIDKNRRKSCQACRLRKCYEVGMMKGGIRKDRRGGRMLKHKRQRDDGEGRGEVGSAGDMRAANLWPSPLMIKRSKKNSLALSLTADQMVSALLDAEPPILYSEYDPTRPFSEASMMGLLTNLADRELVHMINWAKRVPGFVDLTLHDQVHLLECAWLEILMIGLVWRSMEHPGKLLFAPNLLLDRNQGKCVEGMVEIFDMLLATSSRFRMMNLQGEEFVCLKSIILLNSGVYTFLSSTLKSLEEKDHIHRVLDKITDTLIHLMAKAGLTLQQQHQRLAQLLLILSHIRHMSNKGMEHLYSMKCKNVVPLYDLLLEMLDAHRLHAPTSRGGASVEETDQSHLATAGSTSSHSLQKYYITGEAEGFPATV
How it was run: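 Transactivation via ERa-Gal4 chimera in HepG2; 24 hour incubation; reporter mRNA detected by fluorescence RT-PCR and capillary electrophoresis.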

| Compound | outcome | AC50 |
| --- | --- | --- |
| CCC(O)=C1C(=O)CC(C(=O)O)CC1=O (centres undefined) | inactive |  |
| COC(=O)c1cccc(C)c1S(=O)(=O)NC(=O)Nc1nc(OCC(F)(F)F)nc(N(C)C)n1 | inactive |  |
| CCN(Cc1c(F)cccc1Cl)c1c([N+](=O)[O-])cc(C(F)(F)F)cc1[N+](=O)[O-] |  | 3.08 µM (active) |
| C#CCOC(=O)[C@@H](C)Oc1ccc(Oc2ncc(Cl)cc2F)cc1 | inactive |  |
| c1ccc2[nH]c(-c3cscn3)nc2c1 | inactive |  |
| CN(C)C(=O)Nc1ccc(Cl)c(Cl)c1 | inactive |  |
| CCCN(CCC)c1c([N+](=O)[O-])cc(C(F)(F)F)c(N)c1[N+](=O)[O-] |  | 5.67 µM (active) |
| CC1(C)C(C=C(Cl)Cl)C1C(=O)OCc1cccc(Oc2ccccc2)c1 (centres undefined) |  | 25.9 µM (active) |
| C[C@]12CC[C@@H]3c4ccc(O)cc4C[C@@H](CCCCCCCCCS(=O)CCCC(F)(F)C(F)(F)F)[C@H]3[C@@H]1CC[C@@H]2O (some centres undefined) | inactive |  |
| O=C(c1ccccc1)C1CCCCC1 |  | 25.3 µM (active) [middle of 4 runs] |
| COc1c(Cl)ccc(Cl)c1C(=O)O | inactive |  |
| O=C(c1ccc(O)cc1O)c1ccc(O)cc1O |  | 827 nM (active) [middle of 4 runs] |
| O=C(O)C1(C(=O)Nc2ccc(Cl)cc2Cl)CC1 | inactive |  |
| N#CSCSc1nc2ccccc2s1 | inactive |  |
| CC(=O)S[C@@H]1CC2=CC(=O)CC[C@]2(C)[C@H]2CC[C@@]3(C)[C@@H](CC[C@@]34CCC(=O)O4)[C@H]12 | inactive |  |
| CC(C)CCCCCCc1ccc(O)cc1 |  | 735 nM (active) [middle of 4 runs] |
| CCOC(=O)NCCOc1ccc(Oc2ccccc2)cc1 |  | 13.8 µM (active) |

Each compound was assayed against Steroid hormone receptor ERR1 (Homo sapiens) (UniProt P11474) (assay: ATG_ERRa_TRANS: Attagene TRANS-FACTORIAL HepG2 Assay for human Estrogen-Related Receptor alpha (ERRa) (AID 2282971; active = hit-call score of the fitted dose curve at least 0.9, where 1 is the maximum)). Conditions: HepG2 Attagene TRANS reporter, ERRa transactivation.
Steroid hormone receptor ERR1 (Homo sapiens), sequence (P11474 whole entry, looked up, the tested form may be a part): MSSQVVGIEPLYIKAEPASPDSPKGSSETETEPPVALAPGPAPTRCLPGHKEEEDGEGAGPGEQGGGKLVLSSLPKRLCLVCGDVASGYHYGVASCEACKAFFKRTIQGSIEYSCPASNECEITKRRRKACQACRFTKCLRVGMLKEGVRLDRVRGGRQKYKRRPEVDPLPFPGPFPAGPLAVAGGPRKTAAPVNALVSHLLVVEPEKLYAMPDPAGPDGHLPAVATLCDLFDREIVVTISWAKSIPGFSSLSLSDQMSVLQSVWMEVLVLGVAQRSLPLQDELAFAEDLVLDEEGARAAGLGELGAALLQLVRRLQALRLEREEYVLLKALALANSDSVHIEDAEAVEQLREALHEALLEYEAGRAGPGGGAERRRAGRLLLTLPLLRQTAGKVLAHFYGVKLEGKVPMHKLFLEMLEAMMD
How it was run: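 HepG2 cells were transiently transfected with multiple GAL4-UAS reporter units, then dosed with compound for 24 h. Total RNA was reverse-transcribed, reporter cDNA PCR-amplified and fluorescently labelled, and fragments resolved by capillary electrophoresis; induction was compared with DMSO.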

| Compound | outcome |
| --- | --- |
| CCC(O)=C1C(=O)CC(C(=O)O)CC1=O (centres undefined) | inactive |
| COC(=O)c1cccc(C)c1S(=O)(=O)NC(=O)Nc1nc(OCC(F)(F)F)nc(N(C)C)n1 | inactive |
| CCN(Cc1c(F)cccc1Cl)c1c([N+](=O)[O-])cc(C(F)(F)F)cc1[N+](=O)[O-] | inactive |
| CC(=O)[C@H]1CC[C@H]2[C@@H]3CCC4=CC(=O)CC[C@]4(C)[C@H]3CC[C@]12C | inactive |
| C#CCOC(=O)[C@@H](C)Oc1ccc(Oc2ncc(Cl)cc2F)cc1 | inactive |
| CN(C)C(=O)Nc1ccc(Cl)c(Cl)c1 | inactive |
| CCCN(CCC)c1c([N+](=O)[O-])cc(C(F)(F)F)c(N)c1[N+](=O)[O-] | inactive |
| C[C@]12CC[C@@H]3c4ccc(O)cc4C[C@@H](CCCCCCCCCS(=O)CCCC(F)(F)C(F)(F)F)[C@H]3[C@@H]1CC[C@@H]2O (some centres undefined) | inactive |
| c1ccc(Nc2ccccc2)cc1 | inactive |
| O=C(c1ccccc1)C1CCCCC1 | inactive |
| CC(C)(c1ccc(O)cc1)c1ccc(O)cc1 | inactive |
| CCOC(=O)NCCOc1ccc(Oc2ccccc2)cc1 | inactive |
| CCNc1nc(N)nc(Cl)n1 | inactive |

The compounds below were run against X-box-binding protein 1 (Homo sapiens) (UniProt P17861) (assay: ATG_Xbp1_CIS: Attagene CIS-FACTORIAL HepG2 Assay for human X-box Binding Protein 1 (XBP1) (AID 2282972)). Conditions: HepG2 XBP1 cis-element reporter, Attagene multiplex; actives raise or lower the signal.
X-box-binding protein 1 (Homo sapiens), sequence (P17861 whole entry, looked up, the tested form may be a part): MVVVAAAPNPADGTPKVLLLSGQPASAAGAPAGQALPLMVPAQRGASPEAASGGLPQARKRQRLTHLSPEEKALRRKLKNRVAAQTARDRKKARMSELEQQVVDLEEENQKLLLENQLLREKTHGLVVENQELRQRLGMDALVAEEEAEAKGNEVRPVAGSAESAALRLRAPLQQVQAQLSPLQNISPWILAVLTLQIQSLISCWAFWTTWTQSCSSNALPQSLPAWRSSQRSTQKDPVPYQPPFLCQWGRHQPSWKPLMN
How it was run: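 Fluorescence-labelled cDNA fragments from reporter transcripts, separated by capillary electrophoresis, give the signal. Source: HepG2 cells transfected with promoter-driven reporter units, harvested 24 h post-dose. DMSO served as reference for bidirectional curve fitting.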

| Compound | outcome | AC50 |
| --- | --- | --- |
| CCC(O)=C1C(=O)CC(C(=O)O)CC1=O (centres undefined) | inactive |  |
| COC(=O)c1cccc(C)c1S(=O)(=O)NC(=O)Nc1nc(OCC(F)(F)F)nc(N(C)C)n1 | inactive |  |
| N[C@@H](Cc1cc(I)c(Oc2ccc(O)c(I)c2)c(I)c1)C(=O)O | inactive |  |
| S=C([S-])NCCNC(=S)[S-].[Mn+2] | inactive |  |
| CCN(Cc1c(F)cccc1Cl)c1c([N+](=O)[O-])cc(C(F)(F)F)cc1[N+](=O)[O-] | inactive |  |
| CC(=O)[C@H]1CC[C@H]2[C@@H]3CCC4=CC(=O)CC[C@]4(C)[C@H]3CC[C@]12C | inactive |  |
| S=C(S)NCCNC(=S)S.[Mn+2].[S-]C([S-])=NCCN=C([S-])[S-].[Zn+2] | inactive |  |
| C#CCOC(=O)[C@@H](C)Oc1ccc(Oc2ncc(Cl)cc2F)cc1 | inactive |  |
| c1ccc2[nH]c(-c3cscn3)nc2c1 | inactive |  |
| CN(C)C(=O)Nc1ccc(Cl)c(Cl)c1 | inactive |  |
| CCCN(CCC)c1c([N+](=O)[O-])cc(C(F)(F)F)c(N)c1[N+](=O)[O-] | inactive |  |
| COC(=O)c1ccccc1C(=O)O | inactive |  |
| CC1(C)C(C=C(Cl)Cl)C1C(=O)OCc1cccc(Oc2ccccc2)c1 (centres undefined) | inactive |  |
| C[C@]12CC[C@@H]3c4ccc(O)cc4C[C@@H](CCCCCCCCCS(=O)CCCC(F)(F)C(F)(F)F)[C@H]3[C@@H]1CC[C@@H]2O (some centres undefined) | inactive |  |
| CCC(C)OC(=O)N1CCCCC1CCO (centres undefined) | inactive |  |
| COCCO | inactive |  |
| c1ccc(Nc2ccccc2)cc1 | inactive |  |
| O=C(c1ccccc1)C1CCCCC1 | inactive |  |
| COc1c(Cl)ccc(Cl)c1C(=O)O | inactive |  |
| O=C(c1ccc(O)cc1O)c1ccc(O)cc1O | inactive |  |
| CCOC(=O)c1ccc(O)cc1 | inactive | 100 µM (active) |
| O=C(O)C1(C(=O)Nc2ccc(Cl)cc2Cl)CC1 | inactive |  |
| CC(C)(C)[C@@H](O)[C@@H](Cc1ccc(Cl)cc1)n1cncn1 | inactive |  |
| CC(C)(c1ccc(O)cc1)c1ccc(O)cc1 | inactive |  |
| CCOC(=O)C(C)Oc1ccc(Oc2cnc3cc(Cl)ccc3n2)cc1 (centres undefined) | inactive |  |
| N#CSCSc1nc2ccccc2s1 | inactive | 14.3 µM (active) |
| CC(=O)S[C@@H]1CC2=CC(=O)CC[C@]2(C)[C@H]2CC[C@@]3(C)[C@@H](CC[C@@]34CCC(=O)O4)[C@H]12 | inactive | 38.7 µM (active) and 21.9 µM (active) and 4.9 µM (active) |
| CC(C)CCCCCCc1ccc(O)cc1 | inactive | 16.6 µM (active) and 19.4 µM (active) and 18.5 µM (active) |
| CCOC(=O)NCCOc1ccc(Oc2ccccc2)cc1 | inactive |  |
| CCNc1nc(N)nc(Cl)n1 | inactive |  |
